Screening results: PubChem BioAssay, several laboratories
Mtb hypoxia rep – reduces hypoxia-regulated biosensor signal in M. tuberculosis. M. tuberculosis hypoxia-regulated fluorescent reporter, fluorescence. fluorescence inhibition, % (concentration not given with the values). 300,000 compounds, 0.1% hits. AID 1159583; in the data active = fluorescence inhibition mostly above about 23%, no sharp cut-off; inactive = mostly below about 17%
PrP 5UTR inh – inhibition of PrP 5' UTR reporter expression; cell-based PrP 5' UTR mRNA reporter, plate reader; inhibition, % (concentration not given with the values); 340,000 compounds, 0.35% hits; in the data active = inhibition above about 52%; also: 0 = median of the neutral control wells
Y pestis TopoI – Y. pestis Topo-I inhibition via cleavage products; activity, % at 10 µM; Y. pestis Topo-I cleavage product accumulation, plate reader; 360,000 compounds, 0.064% hits; in the data active = activity above about 50%, passing the limit was not always enough; inconclusive = no clear call, values can overlap the other calls
FBA Mtb inh – Mtb fructose-bisphosphate aldolase inhibition; P9WQA3; 360,000 compounds, 2.3% hits; purified M. tuberculosis FBA, fluorescence read-out; inhibition, % at 1 µM;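 also: 0% = vehicle and 100% = reference inhibitor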
Target sequence (P9WQA3 whole entry, looked up): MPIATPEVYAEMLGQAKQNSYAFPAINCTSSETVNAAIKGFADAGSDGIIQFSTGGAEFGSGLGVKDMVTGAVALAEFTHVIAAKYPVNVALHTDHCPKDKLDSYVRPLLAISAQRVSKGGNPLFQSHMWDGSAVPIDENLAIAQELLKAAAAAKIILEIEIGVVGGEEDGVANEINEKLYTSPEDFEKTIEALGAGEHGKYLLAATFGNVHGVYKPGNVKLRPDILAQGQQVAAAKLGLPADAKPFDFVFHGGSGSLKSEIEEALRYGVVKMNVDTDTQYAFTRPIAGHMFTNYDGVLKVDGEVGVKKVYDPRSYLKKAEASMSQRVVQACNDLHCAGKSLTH
PrPC TRFRET – cell surface PrPC inhibition, primary TR-FRET screen | 370,000 compounds, 0.43% hits | inhibition, % at 13.8 µM | AID 720596 | TR-FRET read-out | P04156; in the data active = inhibition above about 24%; also: 0% = median of the test wells and 100% = reference compound wells
GDH-TPI counter-1 – GDH-TPI coupled enzyme inhibition counter-screen | GDH-TPI coupled enzyme counterscreen, NADH absorbance | inhibition, % at 4.8 µM | 360,000 compounds, 1.2% hits; in the data active = inhibition above about 30%;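 also: 0% = DMSO wells and 100% = wells lacking the enzyme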
Mtb FBA confirm – Mtb FBA inhibition, confirmed; shares compounds with FBA Mtb inh; purified M. tuberculosis FBA, fluorescence read-out; inhibition, % at 1 µM; 5,600 compounds, 78% hits; AID 651616;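 also: 0% = vehicle wells and 100% = reference inhibitor wells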
GDH-TPI counter-2 – GDH-TPI inhibition counter-screen for FBA inhibitors; shares compounds with FBA Mtb inh; 5,600 compounds, 81% hits; inhibition, % at 1 µM; GDH-TPI coupled enzyme counterscreen, fluorescence; AID 652141; in the data active = inhibition above about 10%
GDH-TPI dose – inhibits GDH-TPI coupling enzymes in dose response. shares compounds with FBA Mtb inh. GDH-TPI coupled enzyme assay, fluorescence, artifact counterscreen. IC50, µM. 170 compounds, 79% hits. AID 652145; call rule not given here
Active calls of the source: *; ? = inconclusive; . = not tested or not shown; + = active, no number. Compounds with a hit are over-represented: about 3.8% of the library has one in this group of screens. Rule as the data show it, unless noted: active = inhibition above about 27%; inactive = the rest.

SMILES	Mtb hypoxia rep	PrP 5UTR inh	Y pestis TopoI	FBA Mtb inh	PrPC TRFRET	GDH-TPI counter-1	Mtb FBA confirm	GDH-TPI counter-2	others
CC1SC(=C(C#N)C(=O)NCc2ccco2)N(Cc2ccco2)C1=O (stereo unspecified)	6	.	.	.	.	.	.	.
O=C(Cn1c(=O)oc2ccccc21)N1CCN(c2ccc(N3CCOCC3)nn2)CC1	2	-14	4	28*	-7	14	132*	80*
Clc1ccc(-c2cnc3cccnn23)cc1	.	.	8	51*	-2	7	+	+
Nc1ccccc1C(=O)NCCCN1CCN(c2cccc(Cl)c2)CC1	8	5	-2	54*	0	1	69*	72*
O=c1c(-c2nnc(SCc3ccc(Cl)cc3Cl)o2)cccn1Cc1ccccc1	6	8	0	52*	-6	20	43*	23*
N#Cc1nnn2c1nc(N)c1c(F)cccc12	2	-4	-2	32*	-4	3	170*	143*
CCN(CC)CCNC(=O)c1cc(-c2ccco2)nc2ccccc12	16	-4	-2	82*	-3	5	152*	129*
CCCn1nc2cc(C(=O)NCc3ccc(C)cc3)ccc2c1OC	.	-16	5	58*	-6	9	45*	35*
CS(=O)(=O)Nc1ccc(C2=NN(C(=O)c3ccco3)C(c3ccc(F)cc3)C2)cc1 (stereo unspecified)	-3	0	-2	74*	10	30	62*	48*
Cc1cccc2cc(C#N)c(NCCNC(=S)NCCCN3CCOCC3)nc12	9	-10	0	31*	-8	-6	146*	108*
CC1(C)SC2C(NC(=O)C(N)c3ccc(O)cc3)C(=O)N2C1C(=O)O (stereo unspecified)	4	.	.	.	.	.	.	.
c1cncc(-c2nc(N3CCOCC3)c3ccccc3n2)c1	0	-22	9	-2	.	17	.	.
O=C(CSc1ncnc2ccccc12)c1ccco1	18	-53	-2	6	.	9	.	.
O=c1[nH]cnc2nc(-c3ccccc3)c(-c3ccccc3)nc12	10	-35	1	50*	-22	10	8	3
CCON=Cc1ccc(OC)c(Oc2nc(OC)cc(OC)n2)c1	-11	.	.	.	.	.	.	.
Cc1cc(C)n2nc(-c3ccsc3-n3c(C)ccc3C)cc2n1	.	-11	11	46*	5	4	61*	27*
CCc1cc(=O)oc2cc(C)cc(OC(C)C(=O)NCCCN3CCOCC3)c12 (stereo unspecified)	9	-3	7	59*	-10	4	85*	60*
O=C(c1coc(=O)c(Br)c1)N1CCOCC1	7	-3	3	98*	0	18	2	-3
O=C(NN=Cc1sc(=O)[nH]c1-[n+]1ccccc1)c1ccccc1[O-]	0	.	.	.	.	.	.	.
COc1cc(NC(=O)Nc2ccc3c(c2)OCO3)cc(OC)c1OC	12	-20	2	3	3	7	.	.
COC(=O)Cc1cc(=O)[nH]c(N=C(N)Nc2ccc(C)cc2)n1	-7	.	.	.	.	.	.	.
CCCCCC(=O)NN=C(C)c1ccc(N2CCCCC2)cc1	12	.	.	.	.	.	.	.
O=C(CSc1nnc(-c2ccc(Cl)cc2)n1-c1ccc(Cl)cc1)NN=Cc1ccccc1C(=O)O	11	.	.	.	.	.	.	.
Cc1oc2cc(O)ccc2c(=O)c1Oc1ccccc1Br	10	-10	6	96*	1	18	6	-1
COc1cc2c3nnc(-c4ccc(F)cc4)c-3cn(Cc3cccc(C)c3)c2cc1OC	2	-14	-2	11	7	-12	.	.
SMILES	Mtb hypoxia rep	PrP 5UTR inh	Y pestis TopoI	FBA Mtb inh	PrPC TRFRET	GDH-TPI counter-1	Mtb FBA confirm	GDH-TPI counter-2	others
Cc1ccc(/C=C2\OC(=O)c3ccccc32)cc1	8	-16	7	45*	8	23	-2	-6
CC(=O)NN1C(=O)c2ccccc2NC1c1cccnc1 (stereo unspecified)	14	-30	3	30*	9	0	77*	72*
CC(CCc1ccccc1)=NNC(=O)C(=O)NCc1ccccc1	-6	.	.	.	.	.	.	.
Cc1cc(=O)oc2ccc(OCC(=O)NCc3ccco3)cc12	18	-26	2	7	7	5	.	.
O=C(COc1ccccc1[N+](=O)[O-])NN=Cc1cccs1	10	.	.	.	.	.	.	.
c1ccc(Nc2cccc3c(Nc4ccccc4)cccc23)cc1	1	-3	-9	28*	6	11	36*	34*
CC(=NNC(=O)Cc1ccc(O)cc1)c1cccnc1	5	.	.	.	.	.	.	.
N=c1c(C(=O)NCCc2ccccc2)cc2c(=O)n3ccccc3nc2n1Cc1ccco1	10	-15	8	30*	-14	3	+	163*
OCCNc1nc(-c2ccccc2)c2cc(Cl)ccc2n1	0	0	15	39*	-5	7	123*	104*
Cc1cc(=O)oc2cc(NC(=O)c3ccnn3C)ccc12	3	-71	5	32*	.	9	+	+
O=C(CNC(=O)c1ccccn1)NN=Cc1ccc2c(c1)OCO2	1	.	.	.	.	.	.	.
Cc1ccc2nc(-c3ccccn3)oc2c1	.	-19	8	103*	3	17	42*	30*
C[C@@]12C(=O)Nc3ccc(Br)cc3C(=O)N1C1c3cc(Cl)ccc3OCC1C2c1ccccc1 (stereo partly specified)	-5	.	.	.	.	.	.	.
CCCN(CCC)CCCNC(=O)c1cc2c(=O)[nH]c3ccccc3c2s1	-3	-11	5	70*	-13	9	+	194*
O=C(COc1ccc2c3c(c(=O)oc2c1)CCCC3)NCCCN1CCCC1=O	16	-10	12	62*	-3	14	92*	79*
CCOC(=O)N(C)[C@H]1C[C@H]2c3[nH]c4ccccc4c3CCN2C(=O)[C@H]1[C@H](C)O	.	.	.	.	-7	.	.	.
C=CCOCCn1[nH]c2ccccc2c1=O	-7	-14	5	47*	2	3	130*	108*
O=C(CNC(=O)c1ccc(F)cc1)NN=Cc1cccnc1	4	.	.	.	.	.	.	.
